These results are taken from the antibiotic and cytotoxicity screens of Wong et al. (2023).

In all, about 39,000 compounds went through this assay and about 500 (1.3%) were called active. What follows is part of a selection rich in actives, with near analogues and random picks from the rest.

The experiment relates to S. aureus RN4220. Put plainly: growth inhibition call (relative growth <= 0.2). To be noted: 50 µM.
In the case of `CC1CC2C3CCC4=CC(=O)C=CC4(C)C3(Cl)C(O)CC2(C)C1(OC(=O)c1ccco1)C(=O)CCl` (stereo not given), the growth inhibition call is “inactive”.

For the compound `C[C@@H]1CN([C@@H](C)CO)C(=O)c2cccc(NC(=O)Nc3ccc(F)cc3)c2O[C@H]1CN(C)C(=O)Nc1ccc(C(F)(F)F)cc1`, the growth inhibition call is “inactive”.

In the case of `N[C@@H](C(=O)N[C@@H]1C(=O)N2C(C(=O)O)=C(Cl)CS[C@H]12)c1ccccc1`, the growth inhibition call is “active”.

Regarding `C[C@H](CO)N1C[C@H](C)[C@@H](CN(C)Cc2ccc(C(F)(F)F)cc2)Oc2ccc(NC(=O)C3CCCCC3)cc2C1=O`, the growth inhibition call is “inactive”.

As for `CN1C(=O)c2cc(NS(C)(=O)=O)ccc2OC[C@H]2O[C@@H](CC(=O)N3CCOCC3)CC[C@H]21`, the growth inhibition call was “inactive”.

For `C[C@@H]1CN([C@H](C)CO)C(=O)c2cc(NS(=O)(=O)c3cn(C)cn3)ccc2O[C@@H](C)CCCCO[C@H]1CN(C)C(=O)Nc1ccc(C(F)(F)F)cc1`, the growth inhibition call is “inactive”.

Take `COc1ccc(C[C@H](N)C(=O)N[C@H]2[C@@H](O)[C@H](n3cnc4c(N(C)C)ncnc43)O[C@@H]2CO)cc1`: the growth inhibition call was “active”.

As to `O=C(C[C@H]1C[C@@H]2c3cc(NS(=O)(=O)c4ccc(F)cc4)ccc3O[C@@H]2[C@@H](CO)O1)NCc1ccncc1`, the growth inhibition call was “inactive”.

Take `CC1(C)SC2C(NC(=O)COc3ccccc3)C(=O)N2C1C(=O)[O-].[K+]` (stereo not given): the growth inhibition call was “active”.

In the case of `Cc1noc(C)c1NC(=O)Nc1ccc2c(c1)C(=O)N([C@@H](C)CO)C[C@H](C)[C@H](CN(C)C(=O)NC1CCCCC1)OCCCC[C@H](C)O2`, the growth inhibition call is “inactive”.

As for `C[C@@H]1CCCCO[C@H](CN(C)Cc2ccc(Cl)c(Cl)c2)[C@H](C)CN([C@@H](C)CO)C(=O)c2cc(NC(=O)Nc3ccc4c(c3)OCO4)ccc2O1`, the growth inhibition call is “inactive”.

`Oc1cc(C2CCCCC2)cc(C2CCCCC2)c1`: the growth inhibition call is “active”.

For `Cl.N=C(N)n1cccn1`, the growth inhibition call was “active”.

Consider `C[C@@H]1CN([C@H](C)CO)C(=O)c2cc(/C=C/c3ccccc3)cnc2O[C@@H]1CN(C)C(=O)C1CCOCC1`, for which the growth inhibition call was “inactive”.

Take `COCCn1cc2c(n1)[C@H](CNC(=O)CS(C)(=O)=O)OCC2`: the growth inhibition call was “inactive”.

Regarding `C[C@@H]1O[C@@H](O[C@@H]2[C@@H](O)[C@H](OCCc3ccc(O)c(O)c3)O[C@H](CO)[C@H]2OC(=O)/C=C/c2ccc(O)c(O)c2)[C@H](O)[C@H](O)[C@H]1O`, the growth inhibition call was “inactive”.

As for `COc1ccc(CN(C)C[C@H]2Oc3c(NS(=O)(=O)c4cn(C)cn4)cccc3C(=O)N([C@@H](C)CO)C[C@@H]2C)cc1`, the growth inhibition call is “inactive”.

For `CC(=O)N1c2ccccc2C2=NNC(=S)N[C@]21O`, the growth inhibition call is “inactive”.

`O=C1C=C(O)C(=O)c2ccccc21`: the growth inhibition call was “inactive”.

As to `CO[C@H]1CN(C)C(=O)c2ccc(NS(=O)(=O)c3ccccc3C)cc2OC[C@@H](C)N(S(C)(=O)=O)C[C@@H]1C`, the growth inhibition call was “inactive”.

Consider `C[C@@H]1CN([C@@H](C)CO)C(=O)c2cccc(NS(=O)(=O)c3ccc(F)cc3)c2O[C@@H]1CN(C)S(C)(=O)=O`, for which the growth inhibition call is “inactive”.

In the case of `CO[C@@H]1CC[C@@H]2[C@H]1OCCN2C(=O)N(C)C`, the growth inhibition call was “inactive”.

On to `CC(=O)OCC1=C(C(=O)[O-])N2C(=O)C(NC(=O)CSc3ccncc3)C2SC1.[Na+]` (stereo not given), for which the growth inhibition call was “active”.

With `CCCCCCCc1c(C)c(O)cc2c1[nH]c1ccccc12`, the growth inhibition call is “inactive”.

For the compound `[N-]=[N+]=N[C@]1(CO)O[C@@H](n2ccc(N)nc2=O)[C@@H](O)[C@@H]1O`, the growth inhibition call is “inactive”.

Regarding `C[C@H]1CN([C@@H](C)CO)C(=O)c2cc(NC(=O)NC3CCCCC3)ccc2O[C@H]1CN(C)C(=O)Nc1cccc2ccccc12`, the growth inhibition call is “inactive”.

Take `C[C@@H]1CN([C@H](C)CO)C(=O)c2c(c3ccccc3n2C)-c2ccccc2CO[C@H]1CN(C)Cc1ccc(C(=O)O)cc1`: the growth inhibition call was “inactive”.

As for `COc1ccc(Cc2cnc(N)nc2N)cc1OC`, the growth inhibition call was “active”.

Consider `O=C(OCc1ccccc1)c1cccnc1`, for which the growth inhibition call was “inactive”.

Take `C[C@H](O)C#Cc1cnc2c(c1)C(=O)N([C@H](C)CO)C[C@H](C)[C@@H](CN(C)C(=O)Nc1ccc(C(F)(F)F)cc1)O2`: the growth inhibition call was “inactive”.

For the compound `C=CC[C@@H](CC(=O)N(CCO)Cc1ccccc1)C(=O)NCCOC(=O)[C@@H](CC=C)CC(=O)OC(C)(C)C`, the growth inhibition call is “inactive”.

In the case of `CN(C)c1ccc(O)c2c1C[C@H]1C[C@H]3[C@H](N(C)C)C(=O)C(C(N)=O)=C(O)[C@@]3(O)C(=O)[C@H]1C2=O`, the growth inhibition call is “inactive”.

As to `O=C(C[C@H]1CC[C@H]2[C@@H](COC[C@H](O)CN2C(=O)Nc2cccc(Cl)c2)O1)NCc1ccccc1F`, the growth inhibition call was “inactive”.

On to `C[C@H](CO)N1C[C@H](C)[C@H](CN(C)C(=O)Nc2ccc(F)cc2)Oc2c(NC(=O)Nc3ccc(C(F)(F)F)cc3)cccc2C1=O`, for which the growth inhibition call is “active”.

In the case of `CCn1cc(C(=O)O)c(=O)c2cc(F)c(N3CCN(C)CC3)cc21.CS(=O)(=O)O`, the growth inhibition call was “active”.

`C[C@H](CO)N1C[C@H](C)[C@H](CN(C)Cc2ccc(C(=O)Nc3ccccc3N)cc2)Oc2c(NC(=O)NC3CCCCC3)cccc2C1=O`: the growth inhibition call was “inactive”.

For the compound `C[C@H](CO)N1C[C@H](C)[C@H](CN(C)C(=O)Nc2ccccc2)OCCCC[C@H](C)Oc2ccc(NS(=O)(=O)c3ccc(F)cc3)cc2C1=O`, the growth inhibition call was “inactive”.

Regarding `CCCN(C)C[C@@H]1OCCCC[C@H](C)Oc2ccc(NC(=O)Nc3ccc(C(F)(F)F)cc3)cc2C(=O)N([C@H](C)CO)C[C@@H]1C`, the growth inhibition call is “inactive”.

In the case of `C[C@H]1CN([C@@H](C)CO)C(=O)c2cc(C#CCN(C)C)cnc2O[C@@H]1CN(C)Cc1cccc(C(=O)O)c1`, the growth inhibition call is “inactive”.

With `C[C@H](CO)N1C[C@H](C)[C@H](CN(C)C(=O)CCCN(C)C)OCCCC[C@H](C)Oc2ccc(NC(=O)Nc3ccc(C(F)(F)F)cc3)cc2C1=O`, the growth inhibition call is “inactive”.

Regarding `CC(C)(Sc1cc(C(C)(C)C)c(O)c(C(C)(C)C)c1)Sc1cc(C(C)(C)C)c(OCC(=O)O)c(C(C)(C)C)c1`, the growth inhibition call was “active”.

Turning to `C[C@@H]1CN([C@@H](C)CO)C(=O)c2cc(NC(=O)Nc3ccc(C(F)(F)F)cc3)ccc2O[C@@H]1CN(C)Cc1ccc2c(c1)OCO2`, the growth inhibition call is “inactive”.

As for `COc1cc(C)c(C(=O)Oc2cc(C)c(C(=O)O)c(O)c2)c(O)c1`, the growth inhibition call was “inactive”.

On to `CO[C@H](CN(C)C(=O)Nc1ccc(C(F)(F)F)cc1)[C@@H](C)CN(Cc1ccccc1Cl)[C@@H](C)CO`, for which the growth inhibition call was “inactive”.

Consider `COCC(=O)Nc1ccc2c(c1)C(=O)N(C)C[C@@H](OC)[C@H](C)CN(Cc1cccc(F)c1)[C@H](C)CO2`, for which the growth inhibition call was “inactive”.

In the case of `CO[C@@H]1CN(C)C(=O)c2cc(NC(=O)CC(F)(F)F)ccc2OC[C@@H](C)N(C(=O)C2CCOCC2)C[C@@H]1C`, the growth inhibition call was “inactive”.

Regarding `C[C@H](CO)N1C[C@H](C)[C@H](CN(C)S(=O)(=O)c2ccc(F)cc2)Oc2c(NC(=O)C3CCOCC3)cccc2C1=O`, the growth inhibition call is “inactive”.

Turning to `CCNC(=O)C[C@@H]1CC[C@H]2[C@@H](COC[C@H](O)CN2C(=O)Nc2c(C)noc2C)O1`, the growth inhibition call was “inactive”.

Turning to `Cc1cc(OCCCS(C)(=O)=O)cc(C)c1-c1cccc(COc2ccc3c(c2)OC[C@H]3CC(=O)O)c1`, the growth inhibition call is “active”.

For `O=C(Nc1ccc(-c2nc3ccc(NC(=O)c4ccc(Cl)cc4)cc3[nH]2)cc1)c1ccc(Cl)cc1`, the growth inhibition call is “inactive”.

With `CON=C(C(=O)NC1C(=O)N2C(C(=O)[O-])=C(COC(N)=O)CSC12)c1ccco1.[Na+]` (stereo not given), the growth inhibition call was “active”.

For the compound `COc1ccccc1CNC(=O)C[C@@H]1CC[C@H]2[C@@H](COC[C@@H](O)CN2C(=O)Nc2ccc(Cl)cc2)O1`, the growth inhibition call was “inactive”.

With `Cc1ccc(S(=O)(=O)N(C)C[C@H]2OCCCC[C@H](C)Oc3ccc(NS(=O)(=O)c4ccc(Cl)cc4)cc3C(=O)N([C@H](C)CO)C[C@@H]2C)cc1`, the growth inhibition call is “inactive”.

As for `CCC(=O)Nc1ccc2ccccc2c1`, the growth inhibition call is “inactive”.

Regarding `CN(C)C1C(O)=C(C(N)=O)C(=O)C2(O)C(O)=C3C(=O)c4c(O)ccc(Cl)c4C(O)C3CC12.Cl` (stereo not given), the growth inhibition call was “inactive”.

For the compound `CCOC(=O)CC1=NNC(=N)SC1`, the growth inhibition call is “inactive”.

On to `CCC[C@@H]1C[C@@H](C(=O)N[C@@H]([C@H]2O[C@H](SC)[C@H](O)[C@@H](O)[C@H]2O)[C@@H](C)O)N(C)C1`, for which the growth inhibition call is “active”.

In the case of `CC(=O)NC[C@H]1CN(c2ccc(N3CCN(C(=O)CO)CC3)c(F)c2)C(=O)O1`, the growth inhibition call was “active”.

For `O=C(C[C@@H]1CC[C@H]2[C@@H](COC[C@@H](O)CN2C(=O)Nc2ccc(Cl)c(Cl)c2)O1)NCc1ccc(Cl)c(Cl)c1`, the growth inhibition call is “inactive”.

With `COc1cccc2c1C(=O)c1c(O)c3c(c(O)c1C2=O)CC(O)(C(C)=O)CC3OC1CC(N)C(O)C(C)O1.Cl` (stereo not given), the growth inhibition call is “inactive”.

Regarding `COc1ccc(NC(=O)Nc2ccc3c(c2)C(=O)N([C@@H](C)CO)C[C@@H](C)[C@@H](CN(C)Cc2ccc(Oc4ccccc4)cc2)O3)cc1`, the growth inhibition call was “inactive”.

With `COc1cc(CN2CCC(C(=O)N[C@@H](c3ccc(-c4ccccc4)cc3)c3cnccn3)CC2)cc(OC)c1`, the growth inhibition call is “inactive”.

Regarding `C[C@@H]1CN([C@@H](C)CO)C(=O)Cc2cc(NC(=O)Nc3ccccc3)ccc2O[C@@H]1CN(C)Cc1ccc(C(F)(F)F)cc1`, the growth inhibition call was “inactive”.

`O=C(C[C@@H]1CC[C@H]2[C@@H](COC[C@H](O)CN2C(=O)Nc2ccc(Cl)cc2)O1)NCCc1ccncc1`: the growth inhibition call is “inactive”.

With `CCCCCCOC(=O)/N=C(/N)c1ccc(NCc2nc3cc(C(=O)N(CCC(=O)OCC)c4ccccn4)ccc3n2C)cc1`, the growth inhibition call was “inactive”.
